Records with an inconclusive call do not appear. The source made the active and inactive calls. The call rests on the fitted dose curve; in most records, active means well fitted activation curve with a large enough effect; inconclusive means small, poorly fitted or top-dose-only effect; inactive means no such curve, though single readings can be large or run the other way.
Potency means the concentration at half of the fitted maximal effect.

For the experiment, the target named is Relaxin receptor 1 (Homo sapiens) (UniProt Q9HBX9). The experiment is described as follows: qHTS Assay for Agonists of the Relaxin Receptor RXFP1: RXFP1 Hit Validation. Further: nearly all actives have a fitted effect of over 65% in size.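 On activation: cAMP rise lowers the TR-FRET signal in lysed cells with PDE4 inhibitor present; 0% = buffer-only basal and 100% = 29 nM porcine relaxin.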 Conditions: HEK293T-RXFP1 cAMP TR-FRET, 30 min; series mostly up to 115 µM; activation: at the top concentration.
Sequence of Relaxin receptor 1 (Homo sapiens) (Q9HBX9 whole entry, looked up): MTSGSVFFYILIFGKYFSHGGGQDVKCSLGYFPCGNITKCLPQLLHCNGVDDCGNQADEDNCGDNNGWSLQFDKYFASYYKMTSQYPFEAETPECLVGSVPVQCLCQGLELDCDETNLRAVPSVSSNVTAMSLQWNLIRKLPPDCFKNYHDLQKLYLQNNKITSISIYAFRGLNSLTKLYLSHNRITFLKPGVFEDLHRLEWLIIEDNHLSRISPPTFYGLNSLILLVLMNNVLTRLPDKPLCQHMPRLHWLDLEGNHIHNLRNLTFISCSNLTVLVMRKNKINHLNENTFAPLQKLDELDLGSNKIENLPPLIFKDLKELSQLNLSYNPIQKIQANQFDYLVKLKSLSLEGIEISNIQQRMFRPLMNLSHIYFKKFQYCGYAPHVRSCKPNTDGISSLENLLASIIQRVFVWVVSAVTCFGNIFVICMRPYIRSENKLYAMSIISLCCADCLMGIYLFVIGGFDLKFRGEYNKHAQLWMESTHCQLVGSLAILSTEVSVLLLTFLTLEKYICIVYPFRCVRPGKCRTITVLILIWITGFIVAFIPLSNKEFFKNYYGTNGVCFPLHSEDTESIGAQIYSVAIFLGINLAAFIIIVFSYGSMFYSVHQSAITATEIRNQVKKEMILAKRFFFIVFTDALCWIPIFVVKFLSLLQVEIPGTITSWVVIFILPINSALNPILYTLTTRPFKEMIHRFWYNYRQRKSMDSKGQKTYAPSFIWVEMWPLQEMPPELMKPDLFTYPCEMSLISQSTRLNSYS
Take `COc1ccc(CC(=O)N/N=C/c2cccnc2)cc1OC`: the “activation” value is -6.39% (inactive).
Regarding `CC1(C)Cc2nc3sc4c(SCC(=O)NC(c5ccccc5)c5ccccc5)ncnc4c3cc2CO1`, the Potency was 4880 nM (active).
Consider `CCCC(=O)Nc1ncnc2c1ncn2[C@@H]1O[C@@H]2OP(=O)(O)OC[C@H]2[C@H]1OC(=O)CCC`, for which the Potency is 346 nM (active).

The values are drawn from PubChem BioAssay AID489012 (National Center for Advancing Translational Sciences (NCATS), 2010).
